A short description of test [1]: NCI Yeast Anticancer Drug Screen. Data for the rad50 strain (AID 155).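 Note: 0% = growth of vehicle-only cultures of the same strain.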 The following applies: S. cerevisiae rad50 strain growth inhibition, stronger effect = higher value. The procedure, abridged: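 Readout: growth inhibition relative to vehicle-treated cultures. Compound exposure was carried out in a genetically defined yeast strain deficient in DNA damage repair.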
Test [2] can be described thus: NCI Yeast Anticancer Drug Screen. Data for the mec2-1 strain (AID 157). Particulars: S. cerevisiae mec2-1 strain, stronger effect = higher value. Put shortly: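 Each compound was tested on mec2-1 yeast, a strain altered in DNA damage repair or cell cycle control. Growth inhibition is reported relative to vehicle.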
The nature of test [3]: NCI Yeast Anticancer Drug Screen. Data for the sgs1 mgt1 strain (AID 161).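 Note: 0% = growth of cultures given vehicle only.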 The following applies: S. cerevisiae sgs1 mgt1 strain, stronger effect = higher value. Put shortly: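 Inhibition of yeast growth, normalised to vehicle-treated controls, is reported for a strain bearing genetic alterations in DNA damage repair.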
The nature of test [4]: NCI Yeast Anticancer Drug Screen. Data for the cln2 rad14 strain (AID 165).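 Note: 0% = growth equal to vehicle treated cultures.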 Particulars: S. cerevisiae cln2 rad14 strain, stronger effect = higher value. Put shortly: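 Test compounds were added to cln2 rad14 yeast cultures; inhibition of growth was then determined by comparison with vehicle treatment.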
Test [5] is described as follows: NCI Yeast Anticancer Drug Screen. Data for the bub3 strain (AID 167). The following applies: S. cerevisiae bub3 mutant strain, stronger effect = higher value. Put shortly:
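Readout: yeast growth inhibition, expressed relative to vehicle-only wells. The test organism is a mutant strain from a panel with lesions in DNA repair or checkpoint genes.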

A short description of test [6]: NCI Yeast Anticancer Drug Screen. Data for the mlh1 rad18 strain (AID 175). Particulars: S. cerevisiae mlh1 rad18 strain growth inhibition, stronger effect = higher value. The procedure, abridged:
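Inhibition values reflect reduced growth of mutant yeast versus vehicle-treated controls following compound exposure; the mutations affect DNA damage repair.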

The mark [7] stands for this setting: at 5.0 µM (retest, dose inferred, filed as 0.5).
Setting [8] is: at 50.0 µM (retest, dose inferred, filed as 5.0).

This note sets out measurements from PubChem BioAssay (NCI).

Each structure is given as a SMILES string. About 79,000 compounds went through this panel and 15% of them were active in at least one assay; those are over-represented in the sample as a whole. Unmarked numbers belong to inactive results. Activity calls are given as the source filed them. Cut-off read from the data, not from the text of the source: active = growth inhibition above about 70%; inactive = the rest.

Consider `CC(C)(C[NH-])C[NH-].[Cl][Pt+2]([Cl])([Cl])[Cl]`, for which the growth inhibition in test [1] (setting [7]) is 78% (active); in test [1] (setting [8]) it was 97% (active); in test [1] (at 50.0 µM) it was 82.3% (active); in test [2] (setting [7]), 93% (active); in test [2] (setting [8]) it was 99% (active); in test [2] (at 50.0 µM), 86.5% (active). In addition, the growth inhibition was 95% (active) in test [3] (setting [7]); 99% (active) in test [3] (setting [8]); 86.5% (active) in test [3] (at 50.0 µM); 79% (active) in test [4] (setting [7]); 99% (active) in test [4] (setting [8]); 87.4% (active) in test [4] (at 50.0 µM). The growth inhibition in test [5] (setting [7]) was 95% (active); in test [5] (setting [8]), 99% (active); in test [5] (at 50.0 µM), 82.5% (active); in test [6] (setting [7]) it was 90% (active); in test [6] (setting [8]) it was 97% (active); in test [6] (at 50.0 µM), 57.5%.
Consider `CC(=O)OCc1cc2ccccc2nc1C(Br)(Br)Br`, for which the growth inhibition in test [1] (setting [7]) is -11%; in test [1] (setting [8]), 95% (active); in test [1] (at 50.0 µM), 96% (active); in test [2] (setting [7]), -6%; in test [2] (setting [8]), 95% (active); in test [2] (at 50.0 µM) it was 95.8% (active). For the same compound, the growth inhibition was 39% in test [3] (setting [7]); 99% (active) in test [3] (setting [8]); 97.5% (active) in test [3] (at 50.0 µM); -4% in test [4] (setting [7]); 96% (active) in test [4] (setting [8]); 96.7% (active) in test [4] (at 50.0 µM). For the same compound, the growth inhibition in test [5] (setting [7]) was 62%; in test [5] (setting [8]), 99% (active); in test [5] (at 50.0 µM), 95.2% (active); in test [6] (setting [7]), 39%; in test [6] (setting [8]) it was 96% (active); in test [6] (at 50.0 µM), 96.7% (active).
Regarding `Oc1cc(O)c2c(c1)OC(c1ccc(O)c(O)c1)C(OC1(c3cc(O)c(O)c(O)c3)Oc3cc(O)cc(O)c3C(O)C1O)C2` (stereo not given), the growth inhibition in test [1] (setting [7]) was -4%; in test [1] (setting [8]), 17%; in test [1] (at 50.0 µM) it was -3.85%; in test [2] (setting [7]), -5%; in test [2] (setting [8]), -27%; in test [2] (at 50.0 µM), -18.2%. The growth inhibition is -14% in test [3] (setting [7]); 6% in test [3] (setting [8]); -15.9% in test [3] (at 50.0 µM); -31% in test [4] (setting [7]); 4% in test [4] (setting [8]); -9.25% in test [4] (at 50.0 µM). Besides, the growth inhibition in test [5] (setting [7]) was 8%; in test [5] (setting [8]), -4%; in test [5] (at 50.0 µM), -33.5%; in test [6] (setting [7]), -5%; in test [6] (setting [8]), 12%; in test [6] (at 50.0 µM), 42.5%.
Take `Oc1ccccc1C1N(Cc2ccc(Cl)cc2)CCN1Cc1ccc(Cl)cc1`: the growth inhibition is 7% in test [1] (setting [7]); 57% in test [1] (setting [8]); 18.2% in test [1] (at 50.0 µM); 7% in test [2] (setting [7]); 58% in test [2] (setting [8]); 17.6% in test [2] (at 50.0 µM). The growth inhibition in test [3] (setting [7]) was 20%; in test [3] (setting [8]), 93% (active); in test [3] (at 50.0 µM) it was 46.5%; in test [4] (setting [7]), 14%; in test [4] (setting [8]), 58%; in test [4] (at 50.0 µM) it was 62.6%. The growth inhibition was 22% in test [5] (setting [7]); 81% (active) in test [5] (setting [8]); 16.4% in test [5] (at 50.0 µM); 22% in test [6] (setting [7]); 70% (active) in test [6] (setting [8]); 18.4% in test [6] (at 50.0 µM).
As to `CCN(CC)CCSCCCNc1cc(OC)cc2cccnc12`, the growth inhibition in test [1] (setting [7]) is -1%; in test [1] (setting [8]) it was 24%; in test [1] (at 50.0 µM) it was 67.5%; in test [2] (setting [7]) it was 6%; in test [2] (setting [8]) it was 29%; in test [2] (at 50.0 µM), 59.6%. For the same compound, the growth inhibition in test [3] (setting [7]) is 13%; in test [3] (setting [8]) it was 54%; in test [3] (at 50.0 µM), 71% (active); in test [4] (setting [7]), 8%; in test [4] (setting [8]) it was 32%; in test [4] (at 50.0 µM), 78% (active). In addition, the growth inhibition is 10% in test [5] (setting [7]); 54% in test [5] (setting [8]); 54% in test [5] (at 50.0 µM); 7% in test [6] (setting [7]); 28% in test [6] (setting [8]); 65.3% in test [6] (at 50.0 µM).
In the case of `Cn1c2nc(-[n+]3ccc(-c4ccccc4)cc3)nc-2c([O-])n(C)c1=O`, the growth inhibition is 3% in test [1] (setting [7]); 3% in test [1] (setting [8]); -7.35% in test [1] (at 50.0 µM); -3% in test [2] (setting [7]); 8% in test [2] (setting [8]); 2.95% in test [2] (at 50.0 µM). The growth inhibition was 1% in test [3] (setting [7]); -4% in test [3] (setting [8]); 9.9% in test [3] (at 50.0 µM); -3% in test [4] (setting [7]); 1% in test [4] (setting [8]); 72.3% (active) in test [4] (at 50.0 µM). Also, the growth inhibition was -1% in test [5] (setting [7]); -3% in test [5] (setting [8]); -2% in test [5] (at 50.0 µM); -1% in test [6] (setting [7]); 16% in test [6] (setting [8]); -7.5% in test [6] (at 50.0 µM).
As to `O=[N+]([O-])c1ccc(N2N=NC(CN3CCOCC3)C2N2CCOCC2)cc1` (stereo not given), the growth inhibition in test [1] (setting [7]) was 5%; in test [1] (setting [8]), 42%; in test [1] (at 50.0 µM) it was 77.5% (active); in test [2] (setting [7]), 0%; in test [2] (setting [8]), 23%; in test [2] (at 50.0 µM) it was 47.3%. Besides, the growth inhibition in test [3] (setting [7]) is 1%; in test [3] (setting [8]) it was 56%; in test [3] (at 50.0 µM), 47.5%; in test [4] (setting [7]), 0%; in test [4] (setting [8]), 28%; in test [4] (at 50.0 µM), 24.5%. In addition, the growth inhibition in test [5] (setting [7]) was 2%; in test [5] (setting [8]) it was 32%; in test [5] (at 50.0 µM), 7.85%; in test [6] (setting [7]), 3%; in test [6] (setting [8]) it was 47%; in test [6] (at 50.0 µM), 60.1%.
Turning to `COC(=O)c1ccc(CCc2cc(O)ccc2O)cc1`, the growth inhibition in test [1] (setting [7]) was 58%; in test [1] (setting [8]) it was 99% (active); in test [1] (at 50.0 µM), 98.8% (active); in test [2] (setting [7]) it was 74% (active); in test [2] (setting [8]), 100% (active); in test [2] (at 50.0 µM), 98.5% (active). In addition, the growth inhibition in test [3] (setting [7]) is 70% (active); in test [3] (setting [8]), 99% (active); in test [3] (at 50.0 µM), 98% (active); in test [4] (setting [7]) it was 27%; in test [4] (setting [8]) it was 99% (active); in test [4] (at 50.0 µM) it was 88.8% (active). Besides, the growth inhibition in test [5] (setting [7]) was 52%; in test [5] (setting [8]), 99% (active); in test [5] (at 50.0 µM), 98.5% (active); in test [6] (setting [7]) it was 88% (active); in test [6] (setting [8]) it was 99% (active); in test [6] (at 50.0 µM), 98.8% (active).
For the compound `CC(=N/NC(=S)NCC(C)C)/C(C)=N\Nc1ccc(Cl)cc1`, the growth inhibition is 2% in test [1] (setting [7]); 81% (active) in test [1] (setting [8]); 95% (active) in test [1] (at 50.0 µM); -1% in test [2] (setting [7]); 79% (active) in test [2] (setting [8]); 73.2% (active) in test [2] (at 50.0 µM). Moreover, the growth inhibition in test [3] (setting [7]) is 1%; in test [3] (setting [8]), 91% (active); in test [3] (at 50.0 µM) it was 92.4% (active); in test [4] (setting [7]) it was -4%; in test [4] (setting [8]), 79% (active); in test [4] (at 50.0 µM), 72.8% (active). Further, the growth inhibition was -4% in test [5] (setting [7]); 82% (active) in test [5] (setting [8]); 93.7% (active) in test [5] (at 50.0 µM); 0% in test [6] (setting [7]); 90% (active) in test [6] (setting [8]); 92% (active) in test [6] (at 50.0 µM).
`Cc1ccc(S(=O)(=O)NCCSSCCNS(=O)(=O)c2ccc(C)cc2)cc1`: the growth inhibition in test [1] (setting [7]) was -4%; in test [1] (setting [8]), 95% (active); in test [1] (at 50.0 µM), 93.5% (active); in test [2] (setting [7]), -3%; in test [2] (setting [8]), 97% (active); in test [2] (at 50.0 µM) it was 96% (active). For the same compound, the growth inhibition in test [3] (setting [7]) was -2%; in test [3] (setting [8]) it was 98% (active); in test [3] (at 50.0 µM) it was 96.6% (active); in test [4] (setting [7]), -6%; in test [4] (setting [8]), 96% (active); in test [4] (at 50.0 µM), 94% (active). Also, the growth inhibition in test [5] (setting [7]) was 1%; in test [5] (setting [8]) it was 95% (active); in test [5] (at 50.0 µM), 94.3% (active); in test [6] (setting [7]), 1%; in test [6] (setting [8]), 96% (active); in test [6] (at 50.0 µM) it was 95.4% (active).
